This is an account of results in PubChem BioAssay (NCATS).

Assay [1] can be described thus: Primary qHTS for inhibitors of SARS-S pseudo-typed particle cell entry (AID 1479145). Also: nearly all actives have a fitted effect of over 45% in size. As to activity change, negative = inhibition: % is scaled to controls: 0 for no effect and ±100 for the full control effect. The conditions noted are these: outcome: dose series up to 57.1 µM unless noted.
Assay [2] can be described thus: Primary qHTS for Huh7 cytotoxicity: counterscreen for inhibitors of MERS-S pseudotyped particle cell entry (AID 1479147). The following applies: outcome: dose series up to 57.1 µM unless noted.
Assay [3] can be described thus: Primary qHTS for inhibitors of MERS-S pseudo-typed particle cell entry (AID 1479149). Also: nearly all actives have a fitted effect of over 60% in size. As to activity change, negative = inhibition: % is scaled to controls: 0 for no effect and ±100 for the full control effect. The following applies: outcome: dose series up to 57.1 µM unless noted. (In general: Quantitative high-throughput screening tests each substance at several concentrations.)
Assay [4] is described as follows: Primary qHTS for Vero E6 cytotoxicity: counterscreen for inhibitors of SARS-S pseudo-typed particle cell entry (AID 1479150). As to activity change, negative = cytotoxicity: % is scaled to controls: 0 for no effect and ±100 for the full control effect. The following applies: outcome: dose series up to 57.1 µM unless noted.
Assay [5] in a line: Cytotoxicity counterscreen for inhibitors of SARS-CoV-2 cell entry (AID 1645845). Also: nearly all actives have a fitted effect of over 50% in size. As to activity change, negative = cytotoxicity: % is scaled to controls: 0 for no effect and ±100 for the full control effect. The following applies: outcome: dose series up to 57.1 µM unless noted. The method in brief: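 Counterscreen run in the same HEK293-ACE2 line as the pseudotyped-particle entry assay, without particles. Viability after 48 h at 37 C was read as ATP luminescence, scaled between cell-containing and cell-free wells.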
(A counterscreen serves to expose hits that act by an unwanted route or on another target.)

Assay [6] is described as follows: Primary qHTS to identify inhibitors of SARS-CoV-2 cell entry (AID 1645846). Also: nearly all actives have a fitted effect of over 45% in size. The following applies: SARS-CoV-2 pseudovirus cell entry assay, luminescence; activity change, negative = inhibition: at 57.1 µM (top of the series) unless noted. The method in brief:
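Using luciferase-reporting pseudoviruses carrying Wuhan-Hu-1 spike, the screen tracks entry into stably ACE2-expressing cells over 48 hr. Activity is expressed relative to spike particles versus particles lacking any fusion protein.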

Results filed as inconclusive are left out. Activity calls are given as the source filed them. Calls follow the shape of the full dose curve.

Consider `NCCCC[C@H](NC(=O)[C@@H]1CCCN1C(=O)[C@@H]1CSSC[C@H](N)C(=O)N[C@@H](Cc2ccc(O)cc2)C(=O)N[C@@H](Cc2ccccc2)C(=O)N[C@@H](CCC(N)=O)C(=O)N[C@@H](CC(N)=O)C(=O)N1)C(=O)NCC(N)=O`, for which the Potency result in assay [1], in assay [2], in assay [3], in assay [4] and in assay [5] was “inactive” each time. For the same molecule, the activity change, negative = inhibition in assay [6] is -25.1%.

Turning to `CNC(=O)C[C@@H](N)C(=O)N[C@@H](C(=O)N[C@@H]1C(=O)N2[C@@H]1SC(C)(C)[C@@H]2C(=O)O)c1ccc(O)cc1`, the Potency result in assay [1], in assay [2], in assay [3], in assay [4] and in assay [5] was “inactive” throughout. Besides, the activity change, negative = inhibition in assay [6] is -19.8%.

Take `CO/N=C(\C(=O)N[C@@H]1C(=O)N2C(C(=O)O)=C(CSc3cnns3)CS[C@H]12)c1csc(N)n1`: the Potency result in assay [1], in assay [2], in assay [3], in assay [4] and in assay [5] was “inactive” each time. In addition, the activity change, negative = inhibition in assay [6] was -7.92%.

Turning to `CO[C@H]1/C=C\O[C@@]2(C)Oc3c(C)c(O)c4c(O)c(c(/C=N/N5CCN(C6CCCC6)CC5)c(O)c4c3C2=O)NC(=O)/C(C)=C\C=C/[C@H](C)[C@H](O)[C@@H](C)[C@@H](O)[C@@H](C)[C@H](OC(C)=O)[C@@H]1C`, the Potency result in assay [1], in assay [2], in assay [3], in assay [4], in assay [5] and in assay [6] was “inactive” throughout.

With `C[C@]12CCC3c4ccc(OS(=O)(=O)O)cc4CCC3C1CCC2=O` (stereo partly specified), the Potency result in assay [1], in assay [2], in assay [3], in assay [4] and in assay [5] was “inactive” each time. Also, in assay [6], the activity change, negative = inhibition was -13.1%.

Turning to `Cn1cc(OCC(O)CNC(C)(C)C)c2ccccc2c1=O` (stereo unspecified), the Potency entry in assay [1], in assay [2], in assay [3], in assay [4] and in assay [5] was “inactive” each time. In addition, the activity change, negative = inhibition in assay [6] was -17.6%.

Take `CCN(CC)CCOC(=O)c1cccnc1`: the Potency result in assay [1], in assay [2], in assay [3], in assay [4] and in assay [5] was “inactive” throughout. The activity change, negative = inhibition in assay [6] is -32.2%.

With `CCCCCCCCCCCC(=O)OCN1C(=O)CCc2ccc(OCCCCN3CCN(c4cccc(Cl)c4Cl)CC3)cc21`, the Potency result in assay [1], in assay [2], in assay [3], in assay [4] and in assay [5] was “inactive” each time. Also, the activity change, negative = inhibition in assay [6] is -17.3% [at 19 µM].

For the molecule `C[C@@H](O)[C@H]1C(=O)N2C(C(=O)O)=C(S[C@@H]3CN[C@H](C(=O)Nc4cccc(C(=O)O)c4)C3)[C@H](C)[C@H]12`, the Potency result in assay [1], in assay [2], in assay [3], in assay [4] and in assay [5] was “inactive” throughout. In assay [6], the activity change, negative = inhibition was 0.84%.

Consider `COC(=S)NCCn1c([N+](=O)[O-])cnc1C`, for which the Potency entry in assay [1], in assay [2], in assay [3], in assay [4] and in assay [5] was “inactive” in each case. Besides, the activity change, negative = inhibition in assay [6] was -22.7%.

As to `CSCCNc1nc(SCCC(F)(F)F)nc2c1ncn2[C@@H]1O[C@H](COP(=O)(O)OP(=O)(O)C(Cl)(Cl)P(=O)(O)O)[C@@H](O)[C@H]1O`, the Potency result in assay [1], in assay [2], in assay [3], in assay [4] and in assay [5] was “inactive” in each case. Besides, the activity change, negative = inhibition in assay [6] is -28.8%.

As to `CCC(=O)OCC(=O)[C@]1(OC(=O)CC)[C@H](C)C[C@H]2[C@H]3[C@H]([C@@H](O)C[C@@]21C)[C@@]1(C)C=CC(=O)C=C1C[C@H]3Cl`, the Potency result in assay [1], in assay [2], in assay [3], in assay [4] and in assay [5] was “inactive” each time. Further, the activity change, negative = inhibition in assay [6] was -6.25%.

Consider `NC(C(=O)NC1C(=O)N2C(C(=O)O)=C(CSc3cn[nH]n3)CSC12)c1ccc(O)cc1` (stereo unspecified), for which the Potency entry in assay [1], in assay [2], in assay [3], in assay [4] and in assay [5] was “inactive” throughout. Further, the activity change, negative = inhibition in assay [6] was -22%.

With `COc1cccc(N2CCN(C3=Nc4c(F)cccc4[C@H](CC(=O)O)N3c3cc(C(F)(F)F)ccc3OC)CC2)c1`, the Potency result in assay [1], in assay [2], in assay [3], in assay [4], in assay [5] and in assay [6] was “inactive” throughout.

On to `CCCC(=O)O[C@]1(C(=O)COC(C)=O)CC[C@H]2C3C[C@H](F)C4=CC(=O)C=C[C@]4(C)[C@@]3(F)[C@@H](O)C[C@@]21C` (stereo partly specified), for which the Potency entry in assay [1], in assay [2], in assay [3], in assay [4] and in assay [5] was “inactive” in each case. Further, the activity change, negative = inhibition in assay [6] was -5.47%.

On to `CC(C)(C)C(=O)OCC(=O)[C@H]1CC[C@H]2[C@@H]3CCC4=CC(=O)CC[C@]4(C)[C@H]3CC[C@]12C`, for which the Potency entry in assay [1], in assay [2], in assay [3], in assay [4] and in assay [5] was “inactive” in each case. Also, the activity change, negative = inhibition in assay [6] was -13%.

Consider `CCCCCCCCCCCCCCCCCC(=O)OCC(C)O` (stereo unspecified), for which the Potency entry in assay [1], in assay [2], in assay [3], in assay [4] and in assay [5] was “inactive” each time. Further, in assay [6], the activity change, negative = inhibition is -21% [at 114 µM].

On to `COC(=O)N[C@H](C(=O)N1CCC[C@H]1C(=O)Nc1ccc([C@@H]2CC[C@@H](c3ccc(NC(=O)[C@@H]4CCCN4C(=O)[C@@H](NC(=O)OC)C(C)C)cc3)N2c2ccc(C(C)(C)C)cc2)cc1)C(C)C`, for which the Potency entry in assay [1], in assay [2], in assay [3], in assay [4] and in assay [5] was “inactive” in each case. Besides, the activity change, negative = inhibition in assay [6] was -22.9%.

With `OCC1OC(c2ccc(Cl)c(Cc3ccc(OC4CCOC4)cc3)c2)C(O)C(O)C1O` (stereo unspecified), the Potency result in assay [1], in assay [2], in assay [3], in assay [4] and in assay [5] was “inactive” throughout. Further, the activity change, negative = inhibition in assay [6] is -20.7%.

Regarding `C[C@@H](O)[C@H]1C(=O)N2C(C(=O)[O-])=C(SC3Cn4cnc[n+]4C3)[C@H](C)[C@H]12` (stereo partly specified), the activity change, negative = inhibition in assay [1] was -18.9% [at 11.4 µM] (inactive); in assay [3], -3.17% [at 11.4 µM] (inactive); in assay [6] it was -12.2% [at 11.3 µM]. In addition, the outcome is “inactive [at 11.4 µM]” in assay [2] and “inactive [at 11.3 µM]” in assay [5]. Also, the activity change, negative = cytotoxicity in assay [4] was 4.16% [at 11.4 µM] (inactive).

For the molecule `CC(=O)OCC(=O)[C@@]1(O)[C@H](C)C[C@H]2[C@@H]3C[C@H](F)C4=CC(=O)C=C[C@]4(C)[C@@]3(F)[C@@H](O)C[C@@]21C`, the Potency entry in assay [1], in assay [2], in assay [3], in assay [4], in assay [5] and in assay [6] was “inactive” throughout.
